Source: PubChem
p53 reactivator – mutant p53 re-activation in reporter cells | H1299 p53-A138V BP100-luciferase reporter, luminescence, 24 h | 0.063% of 320,000 active | AID 504706 | Potency, µM (series often up to 92.2 µM), for inactives: at the top dose activity change, positive = activation, most hits filed as activators; also: potency is read from the fitted curve at half-maximal effect; % of control where 0% means no effect; nearly all actives have a fitted effect of over 45% in size
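H1299 (p53-null), stable ts p53-A138V + BP100-Luc; 1000 cells/well, Opti-MEM/10% FBS; cpd 4 pt, 1:5; 24 h, 37 deg C, 5% CO2; detection reagent 10 min RT; luminescence.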
PINK1 modulator – PINK1 expression modulation; 0.2% of 410,000 active; AID 624263; Potency, µM (doses to about 76.6 µM), without a hit: at the top dose activation (PINK1 increase), usual class: activators; PINK1 immunofluorescence, high-content cytometry, 24 h; active = well fitted activation curve with a large enough effect; inconclusive = small, poorly fitted or top-dose-only effect; cell line not stated here; also: potency is read from the fitted curve at half-maximal effect; % of control where 0% means no effect; nearly all actives have a fitted effect of over 65% in size
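Decision-based qHTS: stable cells, 24 h exposure to five compound concentrations, CCCP as control. Fixed cells stained for PINK1 plus nuclear, mitochondrial and cell markers, cytometer read.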
S-ASM inh – blocks human secretory acid sphingomyelinase. placental ASM, HMU-PC fluorogenic substrate, 60 min. 0.006% of 340,000 active. Potency, µM (series often up to 57.5 µM), inactives show top-dose activity change, negative = inhibition, usual class: inhibitors. P17405; also: potency is read from the fitted curve at half-maximal effect
Target sequence (P17405 47-631 limits assumed): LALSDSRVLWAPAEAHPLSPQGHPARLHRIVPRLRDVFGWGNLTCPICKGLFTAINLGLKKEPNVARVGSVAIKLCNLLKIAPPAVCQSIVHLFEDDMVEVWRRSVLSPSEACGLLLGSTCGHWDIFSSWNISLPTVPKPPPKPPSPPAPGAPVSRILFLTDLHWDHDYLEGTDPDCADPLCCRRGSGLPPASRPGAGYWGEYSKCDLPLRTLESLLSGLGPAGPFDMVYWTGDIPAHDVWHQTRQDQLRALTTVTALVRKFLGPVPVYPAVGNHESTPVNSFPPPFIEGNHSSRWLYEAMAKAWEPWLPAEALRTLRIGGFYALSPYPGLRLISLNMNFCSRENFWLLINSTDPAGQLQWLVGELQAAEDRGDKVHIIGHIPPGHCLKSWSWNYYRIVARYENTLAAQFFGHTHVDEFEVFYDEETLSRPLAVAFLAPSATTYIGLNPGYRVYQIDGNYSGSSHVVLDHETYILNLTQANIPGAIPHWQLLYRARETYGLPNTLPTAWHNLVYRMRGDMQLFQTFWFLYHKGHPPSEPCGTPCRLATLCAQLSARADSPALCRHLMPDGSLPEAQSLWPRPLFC
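Steps: dispense placental human ASM, pin compound, wait 10 min at room temperature, add HMU-PC0 substrate at 9 uM final, incubate 60 min at 37 °C, add stop solution raising pH to 10, read fluorescence.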
12-LOX inh – ALOX12 (human) lipoxygenase inhibition. P18054. purified 12hLO, xylenol orange hydroperoxide absorbance. Potency, µM (titrated, usually from 108 µM), without a hit: top-dose activity change, negative = inhibition, hits mostly inhibitors. 1.1% of 580,000 active; also: potency is read from the fitted curve at half-maximal effect; % is scaled to controls: 0 for no effect and ±100 for the full control effect
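Purified human 12hLO at 150 nM in 25 mM Hepes, 0.01% Triton X-100, pH 7.0, preincubated 15 min at room temperature with compound. Reaction started with 40 uM arachidonic acid, 30 min at room temperature. Hydroperoxide measured by Fe-xylenol orange, 573/405 nm absorbance ratio.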
CCT chaperon mod – modulators of cytosolic chaperonin (CCT/TRiC) activity | activity change, % (no concentration beside the values), hits read low | 0.3% of 360,000 active | purified chaperonin ATPase assay, HTRF ADP detection, 30 min; in the data active = activity change below about -30%; also: % is scaled to controls: 0 for no effect and ±100 for the full control effect
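ATPase activity: ADP formed was measured by HTRF Transcreener (665/615 nm ratio) after 30 min at 37 deg C with 10 uM ATP. Compounds screened at one 76 uM concentration against 40 or 20 nM TRiC in Tris pH 7.4/KCl/MgCl2/DTT buffer.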
Mm-Cpn inhibitor – inhibitors of Methanococcus maripaludis chaperonin TRiC (MmCpn); AID 504842; 0.031% of 330,000 active; Potency, µM (top dose mostly 76.9 µM), for the others: top-dose activity, negative = inhibition, hits mostly inhibitors; purified Mm-Cpn ATPase, ADP Transcreener TR-FRET; also: potency is read from the fitted curve at half-maximal effect; % is scaled to controls: 0 for no effect and ±100 for the full control effect; nearly all actives have a fitted effect of over 80% in size
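ATPase read-out: TR-FRET ADP immunoassay (anti-ADP Eu cryptate vs ADP-d2), ex 320 nm, em 590/665 nm; signal drops as ADP forms. Enzyme 25 nM, ATP 10 uM, 30 min at 37°C after 10 min compound preincubation.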
Starred values were filed as active, the others as inactive; i = inactive; ? = inconclusive; / = not tested or not shown; [ ] = remark or other dose. Compounds with a hit are over-represented: about 1.4% of the library has one in this group of screens. Unless noted, calls follow the shape of the dose curve; as a rule, active = well fitted curve in the direction sought with a large enough effect; inconclusive = small, poorly fitted or top-dose-only effect, or another doubt; inactive = no such curve, though single readings can be large; an effect the other way counts as inactive or inconclusive.

SMILES	p53 reactivator	PINK1 modulator	S-ASM inh	12-LOX inh	CCT chaperon mod	Mm-Cpn inhibitor
COc1ccc(/C=C(\C#N)c2nc3ccccc3[nH]2)cc1I	/	/	/	6.3µM*	/	/
CC1(C)CN=C(SCc2ccc(C(C)(C)C)cc2)NC1	/	/	/	-10%	/	/
Oc1ccc(-c2nc(-c3ccccc3)c(-c3ccc(Br)cc3)[nH]2)cc1	/	6%	/	?	/	/
COc1ccc([C@H]2N[C@]3(CCCN(Cc4cccn4C)C3=O)[C@H]3C(=O)N(C)C(=O)[C@@H]23)cc1	/	1%	/	11µM*	0	/
Cc1cc(C(=O)OCC(=O)N2CCCC2)c2ccccc2n1	-5%	8%[38.3 µM]	-3%	2%	-2	-1%
COc1ccc(NC(=O)Nc2cccc(NC(C)=O)c2)c(OC)c1	-4%	1%	1%	-9%	-43*	1%
CC#CCn1cc2c3c(cccc31)[C@H](CC(C)C)N[C@H](C(=O)N1CCC(O)CC1)C2	/	/	/	33%[176 µM]	/	/
OCc1ccccc1-c1nc(NCc2ccccc2)nc2ccsc12	/	1%	/	14µM*	0	/
Cc1cc(NC(=O)c2cc(-c3ccc[nH]3)n[nH]2)ccc1F	/	/	/	-16%	/	/
CC(C)CCNC(=S)NCc1ccco1	/	/	/	32µM*	/	/
O=C(NNS(=O)(=O)c1ccc(F)cc1)c1sccc1-n1cccc1	-2%	1%	56%	-15%	-1	-3%
Cc1cc(O)cc(C)c1Cl	/	2%	-1%	1%	-1	/
O=C(Nc1ccccc1)C1=C(c2ccccc2)S(=O)(=O)CCS1(=O)=O	-9%	1%	1%	-4%	-55*	-5%
CCOC(=O)c1noc2nc(C)n(CC(=O)Nc3cc(Cl)c(OC)cc3OC)c(=O)c12	/	/	/	-12%	/	/
CC(C)c1cc(=O)oc2cc(OS(=O)(=O)c3ccc(S(C)(=O)=O)cc3)ccc12	/	/	/	11%	/	/
COc1cccc(Cn2c(=O)c(-c3cn(C)c4ccccc34)nc3cnc(OC)nc32)c1	/	0%	/	40µM*	/	/
CCc1ccc(C(=O)NC(=S)Nc2ccc3c(c2)OCCO3)cc1	?	3%	30%	14µM*	-2	2%
COC(=O)c1ccc(/C=C(\C#N)c2nc3ccccc3s2)cc1	2%	2%	16%	?	0	2%
CC(=O)Nc1cc2c(=O)n(Cc3ccccc3)c(C)nc2cc1N1CCOCC1	12%	-1%	8%	14µM*	-4	-2%
Cc1ccnc(NC(=S)N2CCN(c3cccc(C(F)(F)F)c3)CC2)c1	?	5%	2%	22µM*	-3	-3%
O=C(OC1CCOC1=O)c1cc(-c2cccs2)nc2ccccc12 (centres undefined)	-2%	0%	i	-20%	-74*	-11%
Cc1ccc(OC(=O)N2CCC(Oc3ccc4c(cnn4CCC(=O)O)c3)CC2)cc1	/	/	/	9%[176 µM]	/	/
CCOC(=O)C1=C(COC(=O)c2ccc3ccccc3c2O)NC(=O)NC1C (centres undefined)	-14%	1%	-9%	40µM*	2	-1%
CCCc1cc(=O)oc2cc(C)cc(OC(C)C(=O)NCCCN(C)C)c12 (centres undefined)	/	/	/	-23%	/	/
Cc1ccc(NC(=O)N2CCN(c3nnnn3-c3ccc(Cl)c(C)c3)CC2)cc1F	/	/	/	-2%[6.33 µM]	/	/
SMILES	p53 reactivator	PINK1 modulator	S-ASM inh	12-LOX inh	CCT chaperon mod	Mm-Cpn inhibitor
NC(=O)c1c(NC(=S)Nc2ccc(F)cc2)sc2c1CCCC2	4%	0%	-4%	?	-3	-9%
CN(C)C(=O)c1cnc(Cc2c[nH]c3ccccc23)c(I)c1	/	/	/	14µM*	/	/
Cc1ccc(-c2nc3ccc(C(=O)N4CCC(CC(=O)NCCN5CCOCC5)CC4)cc3o2)cc1	/	/	/	-2%	/	/
S=c1[nH]cc(Cc2ccccc2)s1	0%	3%	3%	7.9µM*	1	1%
O=C(CSc1nc2ccc([N+](=O)[O-])cc2[nH]1)NC1CCCCCC1	14%	14µM*	-6%	-29%	0	0%
Cc1ccc(SCc2cc(=O)[nH]c(N3CCN(c4ccccc4)CC3)n2)cc1	/	/	/	2%	/	/
CN1C(=O)c2cccc(NCCCCCCN3C(=O)c4ccccc4C3=O)c2C1=O	-1%	?	-3%	18%	0	-1%
Nc1cc2nn(-c3ccccc3)nc2cc1Cl	?	-1%	i	5.6µM*	0	-3%
Cc1cc(C)c(SSc2nnnn2-c2ccccc2)c(C)c1	/	1%	/	?	-38*	/
Cc1ccc(-n2nc3c(c2NC(=O)CC(C)C)CS(=O)C3)cc1 (centres undefined)	11%	0%	4%	40µM*	-2	-1%
CNC(=O)CCC[C@H]1NC[C@@H]2CC1CN(Cc1ccccc1)C2	/	/	/	8.9µM*	/	/
CCOc1cccc2sc(NC(=O)c3ccc(S(=O)(=O)N4CCCCC4)cc3)nc12	/	-3%	/	45µM*	/	/
Cc1ccc(Cl)cc1NC(=O)COC(=O)CC(C)(C)CC1=NS(=O)(=O)c2ccccc2N1	/	2%	/	-21%	/	/
CC1(C)CC(=O)C2=C(C1)OC(N)=C(C#N)C2c1ccc(-c2ccc(Br)cc2)o1 (centres undefined)	/	/	/	20µM*	/	/
CCN(C=NC1=NN(c2cccc(C(F)(F)F)c2)CC1)CC	9%	0%	1%	?	-3	-6%
